Pf Dd2 inh – Plasmodium falciparum Dd2 growth inhibition; P. falciparum Dd2 growth, SYBR Green, 72 h; AID 1347417; 120,000 compounds, 4.3% hits; Potency, µM (titrated, usually from 28.9 µM), without a hit: top-dose activity, negative = inhibition, usual class: inhibitors; active = well fitted inhibition curve with a large enough effect;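 note: plate controls were DMSO vehicle for no effect and reference drug for full effect; nearly all actives have a fitted effect of over 65% in size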
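Infected erythrocytes (Dd2, 0.3% parasitemia, 2.5% hematocrit final) are added to compound in RPMI-1640/Albumax II medium, grown 72 h at 37C in low oxygen, then lysed with saponin/Triton-X containing SYBR Green and read by fluorescence.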
An asterisk follows results filed as active; [ ] = remark or other dose. The entries come from a sample that favours hits as a whole. Potency is the fitted concentration of half-maximal effect.

Cc1ccccc1Cn1nc2n(c1=O)CCCCC2 was read as Pf Dd2 inh 5%.
`Cc1ccccc1N1Cc2c(NCc3ccc4c(c3)OCO4)ncnc2N(C)CC1=O` gave Pf Dd2 inh -21%.
For CCC1CN(C(=O)N2CCC(C(=O)NCCN(CC)CC)CC2)c2cc(C)ccc2O1 (stereo not drawn) the results were Pf Dd2 inh inactive.
N#Cc1ccc(C(=O)N2CCCN(c3cc(-c4ccc(Cl)cc4)[nH]n3)CC2)cc1 was read as Pf Dd2 inh -9%.
Screening CC(=O)N1CCC(N2CCOC[C@H]2c2ncc(-c3ccc(C)cc3)[nH]2)CC1 returned Pf Dd2 inh 5%[44.1 µM].
Screening COc1ccc(CNC(=O)[C@@H]2Cc3cn(CC4CC4)c4cccc(c34)[C@H](CC(C)C)N2)cc1 returned Pf Dd2 inh inactive.
For CCc1nncn1C1CCN(C(=O)c2cc(F)ccc2Cl)CC1 the results were Pf Dd2 inh -33%.
For CC(C)CC(=O)Nc1c(C(=O)N2CCN(c3ccccc3F)CC2)oc2ccccc12 the results were Pf Dd2 inh 7.1µM*.
For CC1=C[C@@H](CN(C)CCO)[C@H](C(C)C)C[C@H]1Cc1nnc(-c2ccc(N(C)C)cc2)o1 the results were Pf Dd2 inh 2.5µM*.
For CS(=O)(=O)N1CCC(Oc2ccc(C(=O)NCCc3cnccn3)cc2Cl)CC1 the results were Pf Dd2 inh -12%.
`Cc1ccccc1-n1c(SCc2ccc(Cl)cc2)nc2[nH]ncc2c1=O` gave Pf Dd2 inh 10µM*.
Screening C=CCNC(=O)C(NC(=O)c1cccs1)C1CCN(C(=O)c2ccc(F)cc2)CC1 (stereo not drawn) returned Pf Dd2 inh inactive.
O=C(c1ccccn1)N1CCC2(CCCCO2)CC1 was read as Pf Dd2 inh 21%.
For Cc1ccc(NC(=O)C(=O)NCC(c2cccnc2)N2CCOCC2)cc1C (stereo not drawn) the results were Pf Dd2 inh -16%.
`CCOc1ccccc1CN1CCN(Cc2nccn2CC)CC1CCO` (stereo not drawn) gave Pf Dd2 inh inactive.
Screening Cn1cc(CN2CCN3C(=O)N(C4CCCCC4)C[C@H]3C2)cn1 returned Pf Dd2 inh inactive.
Screening O=C(Cn1c(=O)c2c(n1Cc1ccccc1)CN(Cc1ccccc1)CC2)NCc1ccc2c(c1)OCO2 returned Pf Dd2 inh -4%.
Screening COc1ccc(C2(C(=O)N3CCCC(CN4CCCC4)CC3)CC2)cc1 (stereo not drawn) returned Pf Dd2 inh 3.2µM*.
`O=C(CC1N=C2c3ccccc3N=C(SCc3ccccc3F)N2C1=O)NCc1cccs1` (stereo not drawn) gave Pf Dd2 inh inactive.
O=C(N1CCOCC1)N1CCN(C2CCNCC2)C(=O)C1 was read as Pf Dd2 inh 10%.
`CCOc1ccc(CC(=O)N2CCC3(CC2)C(=O)N(C)c2ccccc23)cc1` gave Pf Dd2 inh -12%.
For CCOc1cccc(CNC(=O)C2CCCCC(=O)N2Cc2cccc(OC)c2)c1 (stereo not drawn) the results were Pf Dd2 inh -6%.
For COc1ccc(OC)c(CNC(=O)CCC2CCN(S(=O)(=O)c3ccccc3)CC2)c1 the results were Pf Dd2 inh -23%.
`O=C(c1cccnc1)N1CCC2(CC1)NCCc1c2[nH]c2ccccc12` gave Pf Dd2 inh -13%.
For O=C(c1cccs1)N1CCC(c2n[nH]c(=O)n2Cc2ccc(F)cc2)CC1 the results were Pf Dd2 inh inactive.
For CCOCCCNC(=O)N1C[C@@H](Oc2cccnc2)C[C@@H]1C(=O)NC the results were Pf Dd2 inh 15%.
NC(=O)C1CCN(c2cc(-c3noc([C@@H]4CCCN4Cc4cccnc4)n3)ccn2)CC1 was read as Pf Dd2 inh -9%[44.1 µM].
Cc1ccc2c(n1)N(C)[C@H](CO)CCN(Cc1ccccc1Cl)C2 was read as Pf Dd2 inh -25%[44.1 µM].
CC(C)CC(=O)Nc1ccc2c(c1)CCC(=O)N2CC(C)C was read as Pf Dd2 inh inactive.
`Cc1cc(=O)oc2c3c(ccc12)OCN(Cc1ccc(Cl)cc1)C3` gave Pf Dd2 inh 5.6µM*.
Screening COc1ccccc1-n1cc(C(=O)N2CC(C)(C)C(C)(O)C2)cn1 (stereo not drawn) returned Pf Dd2 inh -14%.
CC1(c2ccccc2)N(Cc2ccccc2C#N)C(=O)OC12CCN(C(=O)Cc1ccc(O)cc1)CC2 (stereo not drawn) was read as Pf Dd2 inh inactive.
Screening Cn1cccc1C(=O)N[C@@H](Cc1ccccc1)C(=O)N1CCCOCCNC(=O)CC1 returned Pf Dd2 inh -17%.
COc1ccc(CCNC(=O)C(=O)Nc2ccccc2F)cc1 was read as Pf Dd2 inh inactive.
`COc1ccc(CN2CCC[C@H]2c2nc(-c3ccc(-n4ccnc4)nc3)no2)c(OC)c1OC` gave Pf Dd2 inh 10µM*.
Screening COc1ccc(Cl)cc1C(=O)NCc1nnc2c(-c3nc(C(C)C)no3)cccn12 returned Pf Dd2 inh 1.8µM*.
Screening C=CCn1cc(CN2CCC(Oc3ccc4ccccc4c3)(C(=O)O)CC2)cn1 returned Pf Dd2 inh 8%.
CC1=NOC2(CCN(CC3CC3)CC2)C1 was read as Pf Dd2 inh 36%[44.1 µM].
For CCOc1cccc(-c2nnc(CCC(=O)NCCc3ccccc3)c(=O)[nH]2)c1 the results were Pf Dd2 inh inactive.
`CCOC(=O)c1c(C)[nH]c(C)c1S(=O)(=O)N1CCCC(C(=O)NCc2ccc(C)cc2)C1` (stereo not drawn) gave Pf Dd2 inh inactive.
For CCN(Cc1noc(C)n1)C(=O)COc1ccc(Cl)cc1Cl the results were Pf Dd2 inh 2%.
O=C(c1cc2ccc3cccnc3c2[nH]1)N1CCN(c2ccccc2)CC1 was read as Pf Dd2 inh inactive.
For Cc1cccc(C(=O)N2CCc3cc(CNC(=O)c4ccc(Br)o4)ccc32)c1 the results were Pf Dd2 inh 1.3µM*.
Cc1c(CNCCCc2ccccc2)c(C(=O)O)c(C)n1Cc1cccc(Cl)c1 was read as Pf Dd2 inh 8.9µM*.
CCOc1ccc(NC(=O)CCn2ccn3nc4c(c3c2=O)CCCC4)cc1 was read as Pf Dd2 inh -7%.
`C=CCNC(=O)N[C@H]1[C@H](O)[C@@H](N(C)CCN(C)C)[C@@H]2OC[C@H]1O2` gave Pf Dd2 inh inactive.
`Cc1cccn2c(Nc3ccc4c(c3)OCCO4)c(-c3ccc(Br)o3)nc12` gave Pf Dd2 inh 8.9µM*.
Cc1ccc(N2C(=O)[C@@H]3C[C@@H](NC(=O)c4cccn4C)CCN3C2=O)cc1 was read as Pf Dd2 inh inactive.
For COc1ccc(CN2CCc3nc(N(C)C)[nH]c(=O)c3CC2)c(OC)c1OC the results were Pf Dd2 inh inactive[5.79 µM].
Screening Cc1nnc(C2CCCCCN2C(=O)c2nn(C)c3ccccc23)o1 (stereo not drawn) returned Pf Dd2 inh -3%.
NC(=O)c1cc[nH]c1C1CCCN(Cc2ccc3c(c2)CCO3)C1 (stereo not drawn) was read as Pf Dd2 inh inactive.
`CC(=O)Nc1ccc(CN2CCCC3(C2)NC(=O)c2ccccc2O3)cc1` (stereo not drawn) gave Pf Dd2 inh -23%.
Screening COc1cccc(C(=O)NCC2CCCN(C/C(C)=C/c3ccccc3)C2)c1OC (stereo not drawn) returned Pf Dd2 inh -11%.

High-throughput results from PubChem.
